Test results from PubChem BioAssay (EPA / NIEHS).
Activity calls are given as the source filed them. Rule for the calls: active = hit-call score of the fitted dose curve at least 0.9, where 1 is the maximum; inactive = score below 0.9.

Each molecule was assayed against X-box-binding protein 1 (Homo sapiens) (UniProt P17861) (assay: ATG_Xbp1_CIS: Attagene CIS-FACTORIAL HepG2 Assay for human X-box Binding Protein 1 (XBP1) (AID 2282972)). Conditions: HepG2 XBP1 cis-element reporter, Attagene multiplex; actives raise or lower the signal.
Experimental: ATG_CIS is a cell-based, multiplexed-readout assay that uses HepG2, a human liver cell line, with measurements taken at 24 hours after chemical dosing in a 24-well plate.ATG_Xbp1_CIS is one of 52 assay component(s) measured or calculated from the ATG_CIS assay. It is designed to make measurements of mRNA induction, a form of inducible reporter, as detected with fluorescence intensity signals by Reverse transcription polymerase chain reaction (RT-PCR) and Capillary electrophoresis technology.Data from the assay component ATG_Xbp1_CIS was analyzed into 1 assay endpoint. This assay endpoint, ATG_Xbp1_CIS, was analyzed with bidirectional fitting relative to DMSO as the negative control and baseline of activity. Using a type of inducible reporter, measures of mRNA for gain or loss-of-signal activity can be used to understand the reporter gene at the transcription factor-level as they relate to the gene XBP1. Furthermore, this assay endpoint can be referred to as a primary readout, because this assay has produced multiple assay endpoints where this one serves a reporter gene function. To generalize the intended target to other relatable targets, this assay endpoint is annotated to the dna binding intended target family, where the subfamily is basic leucine zipper.
Human liver HepG2 cells are transiently transfected with multiple reporter transcription units (MRTUs) in 6-well plates using FuGene 6 reagent (Roche; 3 ml FuGene/1 mg DNA). The MRTU constructs are regulated by a cis-regulating element (promoter). […] A major difference between the CIS and TRANS system is that in CIS activities of endogenous TFs are measured, whereas the TRANS assay evaluates changes in activities of exogenous, chimeric NR-Gal4 proteins. […] At the end of 24 hour incubation, total RNA was isolated using TriZol reagent (Invitrogen). The isolated RNA is then reverse-transcribed using oligo(dT) primer and Mo-MLV reverse transcriptase (Invitrogen) with DNAse I (Ambion) treatment for 30 min. The one-tenth of the produced cDNA was amplified by PCR using Taq DNA polymerase (Invitrogen) and two reporter sequence-specific primers. The PCR products were fluorescently labeled by primer extension with 6-arboxyfluorescein (6-FAM) 5'-labeled reporter sequence-specific primer (2 min at 95 C, 20 s at 68 C and 10 min at 72 C) and these products were digested with 5U of HpaI (New England Biolabs) for 2h at 37 C. The fragments were purified using Qiaquick PCR columns (Qiagen), analyzed on an ABI 3130xL genetic analyzer (Applied Biosystems) with peak positions identified by using a set of X-rhodamine (ROX)-labeled MapMarker1000 molecular weight standards (BioVentures). The raw capillary electrophoresis data was processed using Attagraph software (Attagene).

Sequence of X-box-binding protein 1 (Homo sapiens) (P17861 whole entry, looked up): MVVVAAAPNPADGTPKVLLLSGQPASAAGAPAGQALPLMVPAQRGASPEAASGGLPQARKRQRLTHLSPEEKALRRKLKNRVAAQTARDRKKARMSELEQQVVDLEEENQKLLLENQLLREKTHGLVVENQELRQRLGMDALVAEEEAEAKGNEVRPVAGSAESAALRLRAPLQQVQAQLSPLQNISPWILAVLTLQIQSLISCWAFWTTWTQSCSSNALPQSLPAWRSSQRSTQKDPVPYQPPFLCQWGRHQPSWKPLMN

Structure (SMILES) | outcome | AC50
CCCCOC(C)=O | inactive | –
CC(O)(CS(=O)(=O)c1ccc(F)cc1)C(=O)Nc1ccc(C#N)c(C(F)(F)F)c1 (stereo not given) | inactive | –
N#CS | inactive | –
Oc1cc(Cl)c(Cl)cc1Cl | – | 59 µM (active)
CC(C)C(C)(N)C#N (stereo not given) | inactive | –
CC(C)=CC1C(C(=O)OCc2cccc(Oc3ccccc3)c2)C1(C)C (stereo not given) | inactive | –
N#Cc1ccccc1N | inactive | –
C=C(C)[C@@H]1CC=C(C=O)CC1 | inactive | –
ClCc1ccccc1Cl | – | 100 µM (active)
OC(c1ccc(Cl)cc1)(c1ccc(Cl)cc1)c1cccnc1 | inactive | –
O=S1OC[C@@H]2[C@H](CO1)[C@]1(Cl)C(Cl)=C(Cl)[C@@]2(Cl)C1(Cl)Cl (stereo not given in full) | – | 100 µM (active)
[Cl][Sn]([c]1ccccc1)([c]1ccccc1)[c]1ccccc1 | – | 0.242 µM (active)
CN(C)C(=S)S | inactive | –
COCC(=O)N(c1c(C)cccc1C)[C@H](C)C(=O)OC | inactive | –
OCCN(CCO)CCO | inactive | –
O=C(O)C1(c2ccc3c(c2)OC[C@H](Cc2ccc(-c4ccccc4)cc2)[C@H]3O)CCCC1 | inactive | –
CNC(=O)CSP(=O)(OC)OC | inactive | –
CCCCCCCCCCCCCCC(Br)C(=O)O (stereo not given) | – | 152 µM (active)
C=CC(Cl)CCl (stereo not given) | inactive | –
CN(C1CCCCC1)C1CCCCC1 | inactive | –

Structure (SMILES) | outcome | AC50
CCOP(=S)(OCC)SCSc1cc(Cl)ccc1Cl | inactive | –
C1CN2CCN1CC2 | inactive | –
O=[N+]([O-])c1c2ccccc2cc2ccccc12 | inactive | –
Nc1ccc(N)cc1 | inactive | –
O=C(NC(=O)c1c(F)cccc1F)Nc1cc(Cl)c(Oc2ncc(C(F)(F)F)cc2Cl)c(Cl)c1 | inactive | –
CCCCCCCCCCCCc1cccc(S(=O)(=O)O)c1 | inactive | –
Cc1ccc(OP(=O)(Oc2ccc(C)cc2C)Oc2ccc(C)cc2C)c(C)c1 | inactive | –
O=C(CBr)c1ccc(O)cc1 | inactive | –
CC(C)(C)c1ccc(CCOc2ncnc3ccccc23)cc1 | inactive | –
O=NN1CCCCCCC1 | inactive | –
c1cc[c]([Sb]([c]2ccccc2)[c]2ccccc2)cc1 | inactive | –
C[As+](C)(C)CC(=O)[O-] | inactive | –
CC1(C)COP(Oc2ccccc2)OC1 | inactive | –
BrCc1ccc(Br)cc1 | inactive | –
COc1ccccc1N | inactive | –
CCCCN(CCCC)C(=S)S | – | 70.5 µM (active)
CNC(=O)N(C)c1nc2ccccc2s1 | inactive | –
CCOP(=S)(OCC)SCS(=O)(=O)C(C)(C)C | inactive | –
N#CCC#N | inactive | –
CCCCOP(=O)(CCCC)OCCCC | inactive | –
